From PubChem BioAssay AID602399 (Sanford-Burnham Center for Chemical Genomics, 2012)
The whole screen tested about 360,000 compounds, of which about 2,800 (0.78%) were called active. Many of the other results were omitted from the sample, so actives are more common in it than they were. Values without a mark were called inactive. Rule as the data show it: active = inhibition above about 26%; inactive = the rest.

Tested on: Nicotinate-nucleotide adenylyltransferase NadD (Staphylococcus aureus N315)
Experiment: S. aureus NadD enzyme activity blockers – biochemical, colorimetric, uHTS, primary screen (AID 602399)
Details: purified NadD enzyme, colorimetric absorbance read-out; at 20 µM; stronger effect = higher value

In the case of `S=c1[nH]nc(-c2cc(-c3ccccc3)n[nH]2)n1/N=C/c1c2ccccc2cc2ccccc12`, the inhibition is reported as 49.4% (active).
For `Cc1ccc(-c2nc(-c3cccnc3)sc2CC(=O)Nc2ccc(C)c(Cl)c2)cc1`, the inhibition was 30.9% (active).
With `COc1cccc(OCc2cc(/C=N/NC(=O)c3nc(Cl)c(Cl)c(N)c3Cl)ccc2OC)c1` the inhibition was 45.5% (active).
For `CCOC(=O)c1ccccc1N1C(=O)C2Sc3[nH]c(=O)sc3C(/C=C/c3ccccc3)C2C1=O` (stereo not given), the inhibition was 42.2% (active).
`c1ccc(-c2nccc(-c3ccc(-n4cnc5ccccc54)cc3)n2)nc1` was tested, and the inhibition was 65.6% (active).
For `O=C1/C(=C/c2coc3ccc(O)cc3c2=O)SC(=S)N1c1ccccc1`, the inhibition was 44.8% (active).
In the case of `O=C(Nc1cccc(-c2nc3ccccc3[nH]2)c1)c1ccc(C(=O)Nc2cccc(-c3nc4ccccc4[nH]3)c2)cc1`, the inhibition is reported as 33.1% (active).
In the case of `CN1/C(=c2/s/c(=C3/C(=O)N(c4ccccc4)NC3=Nc3ccccc3)n(C)c2=O)C(C)(C)c2ccccc21`, the inhibition is reported as 57.3% (active).
For `Nc1ccc2nc3c(=O)[nH]c(=S)[nH]c3nc2c1`, the inhibition was 70.1% (active).
For `Cc1cc(C)c2nc(-c3cccnc3)cc(C(=O)Nc3ccc(S(=O)(=O)Nc4onc(C)c4C)cc3)c2c1`, the inhibition was 42.3% (active).
In the case of `Cc1ccc(NS(=O)(=O)c2ccc(N/N=C/c3ccccc3OCC(=O)O)c([N+](=O)[O-])c2)c(C)c1`, the inhibition is reported as 37.4% (active).
In the case of `COc1ccc(Br)cc1/C=N/Nc1ccc(S(=O)(=O)Nc2ccccc2C(=O)O)cc1[N+](=O)[O-]`, the inhibition is reported as 37.4% (active).
With `O=C(NNc1c2ccccc2nc2ccccc12)c1cc2ccccc2cc1O` the inhibition was 50.6% (active).
With `Cc1cc(C)c(S(=O)(=O)NN=C2c3ccccc3[C@H]3Cc4csc[n+]4[C@@H]23)c(C)c1` the inhibition was 44% (active).
For `CC1(OC(=O)C2CCCC2)C(=O)C=C2C=C(c3ccc(C#N)cc3)OC=C2C1=O` (stereo not given), the inhibition was 51.9% (active).
For `O=C(Nc1ccc(NC(=O)c2cccs2)cc1)c1ccc2ccccc2c1`, the inhibition was 34.4% (active).
In the case of `CC(C)CC1C(=O)N(Cc2cn(Cc3ccco3)nn2)CCS(=O)(=O)N1Cc1ccc(-c2ccc(Cl)c(Cl)c2)cc1` (stereo not given), the inhibition is reported as 35% (active).
In the case of `Clc1ccc(C2=CSC3=Nc4cccc5cccc(c45)N23)cc1`, the inhibition is reported as 46.9% (active).
In the case of `CCOc1ccc(NC(=O)c2ccc(NC(=O)COC(=O)c3ccc(NC(=O)CC#N)cc3)cc2)cc1`, the inhibition is reported as 39.8% (active).
`N#CCC(=O)Nc1ccc(C(=O)OCC(=O)Nc2sc3c(c2C#N)CCCC3)cc1` was tested, and the inhibition was 32.6% (active).

Going from `Cc1cc(-c2n[nH]c(=S)n2/N=C/C(Br)=C/c2ccccc2)n[nH]1` to `CCN(CC)S(=O)(=O)c1cccc(-c2n[nH]c(=S)n2/N=C/c2ccc(C(=O)OC)cc2)c1`, the inhibition rises from 17.3% to 24.3%.

First: COc1cccc(/C=C/C(=O)Nc2ccc3c(c2)OCCO3)c1
Second: CCOc1ccc(C(=O)Nc2cccc(SC)c2)cc1
The inhibition of the first is higher: -5.58% for the first, -7.85% for the second.

Compared with `CC(=O)Nc1ccc(S(=O)(=O)NC2(C(F)(F)F)C(=O)NC(C)=C2C#N)cc1` (stereo not given), `Cc1noc(NS(=O)(=O)c2ccc(NC(=O)c3oc4ccc(F)cc4c3C)cc2)c1C` is higher in inhibition: -2.54% for the first, 0% for the second.

Compared with `Cc1ccc(NC(=O)COc2ccc(-n3ccnc3)cc2)cc1Cl`, `CCOc1ccc(NC(=O)CCNC(=O)c2ccc(Br)cc2)cc1` is lower in inhibition: -3.03% for the first, -10.7% for the second.

First: Cc1nc(-c2ccc(F)cc2)c(CC(=O)Nc2cc(S(=O)(=O)N3CCCCC3)ccc2C)s1
Second: Cc1cc(C)n2nc(C(=O)Nc3cccc(S(=O)(=O)N4CCOCC4)c3)nc2n1
The inhibition of the first is higher: 6.89% for the first, -1.81% for the second.

Compared with `CCN(CC)Cc1c(C(=O)N/N=C/c2cccc(OCc3ccc(F)cc3)c2)nnn1-c1nonc1N`, `COc1ccc(S(=O)(=O)N/N=C\c2ccc(OC)c(COc3ccc(C)cc3[N+](=O)[O-])c2)cc1` is higher in inhibition: 13.1% for the first, 18.5% for the second.

Going from `CC(OC(=O)c1ccccc1N1C(=O)C2C3CCC(C3)C2C1=O)C(=O)c1ccccc1` (stereo not given) to `COC(=O)c1ccccc1NC(=O)C1CCN(C(=O)N2CCOc3ccccc32)CC1`, the inhibition rises from -5.61% to -4.87%.

Going from `CCOC(=O)C1Sc2[nH]c(=O)sc2C(c2ccc(Cl)cc2)C1C(=O)OCC` (stereo not given) to `CCCCCCN1C[C@@H](O)[C@H](n2cc(COC(=O)c3ccccc3)nn2)C[C@@H]1c1ccc(Cl)cc1`, the inhibition falls from 13.4% to 7%.

First: COC(=O)c1cn(C)c2ccc(S(=O)(=O)N3CC(C)CC(C)C3)cc2c1=O (stereo not given)
Second: CC1CN(C(=O)c2ccccc2NS(=O)(=O)c2cccc([N+](=O)[O-])c2)CC(C)O1 (stereo not given)
The inhibition of the first is lower: 0.79% for the first, 4.4% for the second.

First: COC(=O)c1ccc(-n2cnc3ccccc32)nc1
Second: COC(=O)c1ccc(COC(=O)c2cnccn2)cc1
The inhibition of the first is lower: -5.95% for the first, -0.176% for the second.

Compared with `Cc1nccc(-c2ccc(-n3c(C)ccc3C)cc2)n1`, `Cc1ccc(S(=O)(=O)NC(=O)COc2ccccc2C)cc1` is lower in inhibition: 3.88% for the first, -3.06% for the second.

Compared with `Cc1ccc(S(=O)(=O)N(C)C)cc1NC(=O)C1Cc2ccccc2CN1C(=O)c1ccco1` (stereo not given), `CC(C)(C)NC(=O)C(c1ccncc1)N(C(=O)CNC(=O)c1ccco1)c1ccc2c(c1)OCO2` (stereo not given) is lower in inhibition: 2.17% for the first, -2.29% for the second.

First: CC1=CC2=NC(=O)/C(=C/c3coc4ccccc4c3=O)C(=N)N2O1
Second: Cc1cccc(C2C3=C(CCCC3=O)N=C3c4ccccc4C(=O)C32)c1 (stereo not given)
The inhibition of the first is lower: -6.03% for the first, 3.15% for the second.

Going from `COC(=O)c1ccc(S(=O)(=O)N(CCO)Cc2ccccc2)n1C` to `Cc1ccc(/C=C/C(=O)O)cc1S(=O)(=O)N1CCC(Cc2ccccc2)CC1`, the inhibition falls from -0.726% to -2.42%.

Compared with `Oc1ccc(-c2cccc(-c3ccc(O)cc3)c2)cc1`, `C/C(=N\NC(=O)c1ccc(NS(=O)(=O)c2cccs2)cc1)c1ccc2ccccc2c1` is higher in inhibition: 0.612% for the first, 11.2% for the second.

Compared with `O=C(NCC(O)c1nc2ccccc2[nH]1)c1ccc(Br)cc1` (stereo not given), `O=C(Nc1ccccc1)c1cc2ccccc2[nH]1` is higher in inhibition: -3.28% for the first, 1.14% for the second.

First: O=C(NCc1cccnc1)c1cnc2ccccc2n1
Second: O=C(CSc1nc(C2CC2)nc2ccccc12)Nc1cccc(O)c1
The inhibition of the first is lower: 1.99% for the first, 4.64% for the second.

Compared with `CC(=O)N/C(=N/c1nc(C)cc(C)n1)Nc1ccc(F)cc1F`, `Cc1ccc(Cl)c(NC(=O)CN(C)CC(=O)Nc2ccc(F)c(F)c2F)c1Cl` is higher in inhibition: -3.78% for the first, 2.14% for the second.

Compared with `COC(C[C@@H]1O[C@@H]1C(=O)[C@@H](C)OCc1ccccc1)OC`, `C=C(C)CNC(=S)N/N=C/c1ccccc1OCC(=O)O` is higher in inhibition: -1.07% for the first, 11.3% for the second.

First: Cc1occc1C(=O)NC1CCCN(Cc2ccc(CC(C)C)cc2)C1 (stereo not given)
Second: Cc1ccc(NC2CCCN(C(=O)CCC3(C)CC3)C2)cc1C (stereo not given)
The inhibition of the first is lower: -6.31% for the first, -4.9% for the second.

Going from `COc1ccc(NS(=O)(=O)c2ccc(O)c(C(=O)OCC(=O)NC3CCCCC3)c2)cc1` to `COc1cccc(N(CC(=O)NC2CCCCCC2)S(=O)(=O)c2ccccc2)c1`, the inhibition rises from -4.71% to -2.69%.

Compared with `CCn1c(SCC(=O)Nc2ccc(C)cc2)nc2nc3c(cc2c1=O)CCCC3`, `CCn1c(SCC(=O)Nc2ccc(S(=O)(=O)Nc3onc(C)c3C)cc2)nnc1-c1ccccc1` is lower in inhibition: 8.14% for the first, 7.88% for the second.

First: CCC1C(C#N)=C(SC)NC2=C1C(=O)CC(C)(C)C2 (stereo not given)
Second: CC(=O)c1c(C)[nH]c(C(=O)OCC(=O)Nc2sc3c(c2C#N)CCCC3)c1C
The inhibition of the first is lower: 0.666% for the first, 6.3% for the second.

Compared with `CCCCNC(=O)C[C@@H]1C[C@@]2(C(=O)OCC)CCC=C2N(Cc2cccc3ccccc23)C1=O`, `Cc1c(C(=O)OCC(=O)N(CCC#N)c2ccccc2)oc2c1ccc1ccccc12` is lower in inhibition: -3.88% for the first, -4.25% for the second.

First: COc1ccc(S(=O)(=O)N2CCC(C(=O)OCC(=O)c3ccccc3)CC2)cc1[N+](=O)[O-]
Second: COC(=O)CCCC1=CC2=C(c3ccccc3)C(=O)C(C)(OC(=O)C3CCCC3)C(=O)C2=CN1c1ccc(OC)cc1 (stereo not given)
The inhibition of the first is lower: -4.05% for the first, 6.8% for the second.

First: CSCC[C@H](NC(=O)NCCc1ccc(F)cc1)C(=O)O
Second: CC(C)NC(=O)NC(=O)COC(=O)c1ccc(NC(=O)CC#N)cc1
The inhibition of the first is lower: -3.24% for the first, 0.78% for the second.

First: Cc1noc(C)c1COC(=O)c1cc2ccccc2cc1O
Second: COc1ccc(Cc2nc3ccc(C(=O)NCC4CCOCC4)cc3o2)cc1OC
The inhibition of the first is lower: -3.66% for the first, 0% for the second.

First: CCCCn1c(N)c(N(CCOC)C(=O)c2oc3ccc(OC)cc3c2C)c(=O)[nH]c1=O
Second: COC(=O)CCCC1=CC2=CC(=O)C(C)(OC(=O)c3cccs3)C(=O)C2=CN1c1cccc(C#N)c1 (stereo not given)
The inhibition of the first is lower: -3.15% for the first, 10.8% for the second.

First: NNC(=O)c1cccc(COCC(F)(F)C(F)F)c1
Second: Cc1cccc(C(=O)Nc2ccc(C(=O)/C=C/c3cccs3)cc2)c1
The inhibition of the first is lower: 10.9% for the first, 18.5% for the second.

Compared with `CC(Sc1nncn1C)C(=O)NCCC1=CCCCC1` (stereo not given), `N#Cc1c(NC(=O)CCCl)sc2c1CCCCC2` is higher in inhibition: -5.51% for the first, -2.84% for the second.

First: CC1C(=O)N(Cc2cn(Cc3ccco3)nn2)CCS(=O)(=O)N1Cc1ccc(-c2cccc(CO)c2)cc1 (stereo not given)
Second: CC(C)CC1C(=O)N(Cc2cn(CC3CCCCC3)nn2)CCS(=O)(=O)N1Cc1ccc(-c2ccc(Cl)cc2)cc1 (stereo not given)
The inhibition of the first is lower: -3.23% for the first, 2.74% for the second.

Compared with `CC(C)c1nc(CNC(=O)CC2C(=O)NCCN2Cc2ccoc2)cs1` (stereo not given), `CCOc1ccc(NS(=O)(=O)c2ccc(C(=O)NCC3CCCO3)cc2)cc1` (stereo not given) is lower in inhibition: 0.09% for the first, -1.46% for the second.

Work on `Cc1cc(Br)cn2c(Cc3ccsc3)c(-c3ccc(C#N)cc3)nc12` yielded an inhibition of -0.162%.
